We go through 40 molecules from PubChem BioAssay (Tox21).

Unmarked numbers belong to inactive results. The source made the active and inactive calls. The call rests on the fitted dose curve; in most records, active means well fitted activation curve with a large enough effect in the repeat runs; inconclusive means weak or mixed curves; inactive means flat fitted curve, though single readings scatter.
On the % scale 0 is the no-effect control and ±100 the full control effect.

Sequence of KiSS-1 receptor (Homo sapiens) (Q969F8 whole entry, looked up): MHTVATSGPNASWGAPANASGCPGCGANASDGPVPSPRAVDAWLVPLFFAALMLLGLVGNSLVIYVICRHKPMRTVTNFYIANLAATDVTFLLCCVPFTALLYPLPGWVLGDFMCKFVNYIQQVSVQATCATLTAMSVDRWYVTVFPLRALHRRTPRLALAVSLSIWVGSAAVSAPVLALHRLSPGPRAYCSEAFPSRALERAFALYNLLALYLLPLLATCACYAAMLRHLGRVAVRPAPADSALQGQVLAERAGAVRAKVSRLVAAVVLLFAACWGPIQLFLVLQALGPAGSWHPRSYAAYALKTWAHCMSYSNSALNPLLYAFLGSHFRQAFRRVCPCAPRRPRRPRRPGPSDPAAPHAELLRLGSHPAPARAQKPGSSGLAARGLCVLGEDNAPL

The target of the assay is KiSS-1 receptor (Homo sapiens) (UniProt Q969F8). Description: Human kisspeptin (KISS1R) small molecule agonists, calcium flux assay in KISS1R-HEK293 cells (AID 1920064). The note with it: KISS1R-HEK293, calcium flux fluorescence, agonist; series mostly up to 76.8 µM. The gist of the method:
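Cell line: HEK293, stable human KISS1R. Dye loading 1 h at 37 C after 18 h culture. Read: kinetic fluorescence, 480/540 nm, 3 min at 1 s intervals.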
In the case of `CN=C(NC#N)Nc1ccc(C2=NNC(=O)CC2C)cc1` (stereo not given), the result was inactive.

Turning to `CCN(CC)CCOC(=O)C(Cc1cccc2ccccc12)CC1CCCO1` (stereo not given), the result was inactive.

Regarding `O=c1[nH]cnc2ccccc12`, the result was inactive.

Take `CCCCCCCCCCOc1cc2c(=O)c(C(=O)OCC)c[nH]c2cc1OCC`: the activation is -0.128% [at 6.97 µM].

`CCC(=O)CC(C)CC` (stereo not given): the activation is -1.52% [at 0.29 µM].

Turning to `CCCCOCCOC(=O)COc1ccc(Cl)cc1Cl`, the outcome was inactive.

On to `CC(=O)CC(=O)OC(C)(C)C`, for which the outcome was inactive.

For `CC(COC(C)(C)C)OCCCO` (stereo not given), the result was inactive.

For the molecule `CCCC1CCCC(=O)O1` (stereo not given), the outcome was inactive.

Take `CCCCCCCCCOC(=O)c1ccccc1C(=O)OCCCCCCCCC`: the outcome was inactive.

With `N#CC1(N)CCCCC1`, the result was inactive.

Take `Cc1ccc(-n2nc(C(C)(C)C)cc2NC(=O)Nc2ccc(OCCN3CCOCC3)c3ccccc23)cc1`: the outcome was inactive.

On to `CCN(CCCCOC(=O)c1ccc(OC)c(OC)c1)C(C)Cc1ccc(OC)cc1` (stereo not given), for which the result was inactive.

Regarding `C=COCC(C)C`, the result was inactive.

For the molecule `C/C=C/C(=O)OCC(C)C`, the result was inactive.

In the case of `N#CSc1ccc(N)c([N+](=O)[O-])c1`, the result was inactive.

As to `C=C(C)C(=O)OCCCCCCCCCCOC(=O)C(=C)C`, the result was inactive.

With `Cc1ccc(C(=O)Oc2ccc(C(O)CNC(C)(C)C)cc2OC(=O)c2ccc(C)cc2)cc1` (stereo not given), the outcome was inactive.

In the case of `C/C=C/C(=O)Oc1c(CCCCCC(C)C)cc([N+](=O)[O-])cc1[N+](=O)[O-]`, the result was inactive.

As to `O=C(CCCCCCCCc1cccnc1)N1CCC(C=C(c2ccccc2)c2ccccc2)CC1`, the outcome was inactive.

Consider `O=C1CCCN1CCO`, for which the result was inactive.

In the case of `N=C(N)c1ccc(OCCCOc2ccc(C(=N)N)cc2)cc1`, the result was inactive.

Consider `COCCCCCCCCOCCC[Si](C)(O[Si](C)(C)C)O[Si](C)(C)C`, for which the outcome was inactive.

Regarding `CCOC(=N)CC(=O)OCC`, the result was inactive.

`Oc1ccc2c(c1)CCC2`: the result was inactive.

Turning to `CC(C)(C)c1nnc(NS(=O)(=O)c2ccccc2)s1`, the result was inactive.

For `CCCCc1nc2cccnc2n1Cc1ccc(-c2ccccc2-c2nnn[nH]2)cc1`, the result was inactive.

Turning to `O=C(O)Cc1csc(-c2ccc(Cl)cc2)n1`, the result was inactive.

In the case of `CCOC(=O)Nc1ccc(NCc2ccc(F)cc2)nc1N`, the result was inactive.

For the molecule `CC(Cl)C(Cl)Cl` (stereo not given), the result was inactive.

Consider `O=C(O)C[C@H](O)C[C@H](O)/C=C/c1c(C2CC2)nc2ccccc2c1-c1ccc(F)cc1`, for which the activation is -0.214% [at 15.8 µM].

`CC(=O)Nc1cccc(C)c1`: the outcome was inactive.

In the case of `CCCCCCc1ccc(N)cc1`, the result was inactive.

As to `O=C=Nc1cccc(C(F)(F)F)c1`, the outcome was inactive.

For `Cc1cc(SC2=C(O)C[C@@](CCc3ccc(N)cc3)(C(C)C)OC2=O)c(C(C)(C)C)cc1CO`, the result was inactive.

Turning to `CCCCC(CC)CN1C(=O)C2C3C=CC(C3)C2C1=O` (stereo not given), the outcome was inactive.

Turning to `NCCS`, the outcome was inactive.

In the case of `O=S1(=O)CC(Cl)(Cl)C(Cl)(Cl)C1`, the outcome was inactive.

In the case of `CN1CCN(C2Cc3ccccc3Sc3ccc(Cl)cc32)CC1` (stereo not given), the result was inactive.

Take `CCOC(=O)C1=NN(c2ccc(Cl)cc2Cl)C(C)(C(=O)OCC)C1` (stereo not given): the result was inactive.
